# An excerpt weighted towards active compounds, which were near 2.9% of everything screened.
# KLK7 zymogen act = proKLK7 (human) activation, primary screen; P49862; purified proKLK7, EDANS-DABCYL substrate fluorescence; 100% is mature enzyme control, 0% vehicle; activation, % at 7 µM; 0.9% of 370,000 active; AID 652039;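 active = activation above the mean of all tested compounds plus 3 SD, computed per campaign excluding outliers beyond control limits, cut at about 13% in these data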
# PLCb3 inh = inhibitors of human phospholipase C beta3. Purified PLC-beta3, fluorogenic substrate, fluorescence. inhibition, % at 12.2 µM. 0.18% of 370,000 active;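 also: 0% = median of compound wells on plate and 100% = full blocker control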
# ADAM10 inh = inhibits human ADAM10; O14672; recombinant ADAM10, EDANS/DABCYL FRET peptide cleavage, 3 h; inhibition, % at 7 µM; 0.62% of 370,000 active;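 active = inhibition above a per-campaign cutoff equal to the mean of compounds falling between control-based bounds plus 3 SD, cut at about 20% in these data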;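 also: 0% = DMSO wells while the 100% control is not disclosed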
# ADAM17 inh = inhibitors of human ADAM17; P78536; 0.83% of 370,000 active; inhibition, % at 6.95 µM; AID 720648; recombinant ADAM17, EDANS/DABCYL FRET peptide cleavage;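 active = inhibition above the mean of compounds lying between control limits plus 3 SD, set per campaign, cut at about 8.5% in these data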;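 also: 0% = DMSO-only wells as the low control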
# PLC-gamma1 inh = inhibitors of human phospholipase C gamma1 | P19174 | purified PLC-gamma1, fluorogenic substrate, fluorescence | inhibition, % at 12.2 µM | 0.84% of 370,000 active | AID 720700; in the data active = inhibition above about 9.5%
# PLCg1 ctr = counter-screen for PLC-beta3 inhibitors: inhibitors of human PLC-gamma1 | AID 743258 | 3.1% of 3,300 active | shares compounds with PLC-gamma1 inh | inhibition, % at 12.3 µM | purified PLC-gamma1, fluorogenic substrate, fluorescence; in the data active = inhibition above about 9.5%
# PLCb3 confirm = human PLC-beta3 inhibition, confirmation; inhibition, % at 12.3 µM; 1% of 3,300 active; shares compounds with PLC-gamma1 inh; purified PLC-beta3, fluorogenic substrate fluorescence
# Numbers without * were called inactive; i = inactive; x = no result shown. Rule as the data show it, unless noted: active = inhibition above about 11%; inactive = the rest.
SMILES,KLK7 zymogen act,PLCb3 inh,ADAM10 inh,ADAM17 inh,PLC-gamma1 inh,PLCg1 ctr,PLCb3 confirm
CCCCCCOc1ccc(/C(N)=N/O)cc1,1,6,9,4,12*,-8,-1
COc1ccc(-c2cccc(NS(=O)(=O)c3cccc([N+](=O)[O-])c3)c2)nn1,0,-2,0,-1,-2,x,x
O=C(C1=C[C@H](c2ccc3c(c2)OCO3)C[C@H](OCCCCO)O1)N1CCN(Cc2ccccc2)CC1,0,-6,-9,-3,-6,x,x
CC(C)(C)C(=O)NC1CCCCN(Cc2ccc(Cl)cc2)C1=O (stereo not given),0,5,6,-2,1,x,x
O=C(Nc1ccnn1C1CCN(CCCC2CCCC2)CC1)c1ccccc1Cl,1,-4,0,9,11*,-3,4
CCOc1cc(CNCC2CCCN2CC)cc(Cl)c1OC (stereo not given),0,1,2,5,12*,-1,-1
Cc1c(NC(=O)C2CCCN2S(=O)(=O)c2ccccc2)c(=O)n(-c2ccccc2)n1C (stereo not given),0,13*,8,7,5,4,-5
CC(C)N(Cc1nc(-c2ccccc2)no1)C(=O)CN(C)S(=O)(=O)c1ccccc1,-1,6,5,-3,9.6*,8,0
COc1ccc(/C=N/Nc2nnc(Cc3ccc(OC)c(OC)c3)c(=O)[nH]2)cc1,0,9,5,5,14*,-1,-4
Cc1ccccc1CN1CCCCC(NC(=O)c2ccc(N(C)C)cc2)C1=O (stereo not given),0,1,0,-2,1,x,x
CCCC(=O)N1CCC[C@]2(CC[C@@H](CCC(C)=O)O2)C1,0,0,-7,-3,0,x,x
CCc1nc2ccc(C(=O)Nc3cccc(OC)c3)cn2c1N(CC)CCOC,0,-1,5,5,5,x,x
CCC(C(=O)Nc1ccccc1N1CCCC1)c1cccc(OC)c1 (stereo not given),0,-7,1,1,-4,x,x
O=C(NCc1ccccc1)c1n[nH]nc1-c1ccccc1O,-1,-7,9,-5,17*,16*,-6
COc1ccc(/C=N/NC(=O)c2ccncc2)cc1Cn1nc([N+](=O)[O-])c(Br)c1C,0,-3,2,3,2,x,x
COc1ccc(-c2nnc(N(C)C(=O)C3CCCO3)s2)cc1 (stereo not given),2,3,3,-2,2,x,x
Cc1ccc(COc2coc(CO)cc2=O)cc1,0,12*,8,3,8,-7,-3
CCOC(=O)C1CCN(c2cc3c(cc2NC(=O)c2ccccc2Br)n(C)c(=O)n3C)CC1,3,-86,-14,-7,-55,x,x
CCc1ccccc1NC(=O)CN1CCN(C(=O)CNC(=O)c2ccccc2F)CC1,0,-4,0,0,0,x,x
C[C@H](NC(=O)c1ccc(Br)cc1)C(=O)NCc1ccc(S(N)(=O)=O)cc1,1,6,6,0,9.6*,-2,-3
O=C(NCc1ccco1)c1ccc(N2CCCCC2)c([N+](=O)[O-])c1,0,4,-2,1,1,x,x
CN(C)C(=S)N=c1ssc(=S)n1Cc1cccnc1,-1,6,-12,-2,1,x,x
O=S(=O)(NC1CCCCC1N1CCOCC1)c1ccc(Cl)cc1 (stereo not given),0,-3,-13,-5,12*,-1,1
C[C@H](O)[C@@H]1CN2CCc3ccc(N4CCOCC4)cc3[C@@H]2C[C@@H]1N(C)CC1CCCCC1,0,-13,-10,-6,-11,x,x
Cc1cc(=O)n(C)c2ccccc12,0,-4,-9,-3,0,x,x
C/C(CC(=O)NC1CCCC1)=N\NC(=O)c1ccc([N+](=O)[O-])c(Cl)c1,-1,8,1,5,14*,-6,-3
CCC(C)(C(=O)NC1CCCC1)N(Cc1cccs1)C(=O)c1ccccn1 (stereo not given),0,-1,2,-5,10*,-7,-3
COc1cccc(NC(=O)n2ncc3c(C)cccc32)c1,0,2,3,6,10*,-8,-16
COCCCN1C(=O)[C@H](CC(=O)N2CCCCC2)[C@]2(C(=O)OC)CCCCC=C12,-1,2,9,2,2,x,x
Nc1ncnc(Nc2ccccc2)n1,0,0,1,-2,1,x,x

# Assay outcomes: PubChem, The Scripps Research Institute Molecular Screening Center
